Measured values reported in the supplement of paper PMC12819154, “High-throughput peptide-centric local stability assay extends protein–ligand identification to membrane proteins, tissues and bacteria” (Nature Structural & Molecular Biology, 2025).

Compound: Nc1ncnc2c1ncn2[C@@H]1O[C@H](COP(=O)(O)OP(=O)(O)OP(=O)(O)O)[C@@H](O)[C@H]1O [adenosine 5'-triphosphate]
Assay: log2 fold change of tryptic peptide abundance, ligand vs vehicle (limited proteolysis) (log2 ratio); higher = more trypsin-susceptible (destabilized)
Conditions: ligand concentration: 5 mM; sample: E. coli desalted lysate; replicate design: treated before aliquoting
Method: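 HT-PELSA: desalted E. coli K-12 BW25113 lysate (with 12 mM MgCl2) incubated with 5 mM ATP (pH 7) or water for 30 min at 25 C, then a 4 min trypsin pulse at 22 C. Peptides were quantified by DIA-MS (4 replicates). Value is the peptide log2 fold change (treated/control); negative = stabilized. Scale: negative = ligand-stabilized region.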
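Also: lysate desalted by size exclusion to strip endogenous ATP, peptide intensities built from DIA-NN precursor signals, and peptides missing any value discarded before comparison.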

UniProt P42589, sequence (P42589 whole entry): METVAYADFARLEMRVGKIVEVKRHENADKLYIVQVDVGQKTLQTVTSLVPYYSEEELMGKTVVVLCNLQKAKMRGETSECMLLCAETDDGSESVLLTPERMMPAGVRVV
UniProt P00393, sequence (P00393 whole entry): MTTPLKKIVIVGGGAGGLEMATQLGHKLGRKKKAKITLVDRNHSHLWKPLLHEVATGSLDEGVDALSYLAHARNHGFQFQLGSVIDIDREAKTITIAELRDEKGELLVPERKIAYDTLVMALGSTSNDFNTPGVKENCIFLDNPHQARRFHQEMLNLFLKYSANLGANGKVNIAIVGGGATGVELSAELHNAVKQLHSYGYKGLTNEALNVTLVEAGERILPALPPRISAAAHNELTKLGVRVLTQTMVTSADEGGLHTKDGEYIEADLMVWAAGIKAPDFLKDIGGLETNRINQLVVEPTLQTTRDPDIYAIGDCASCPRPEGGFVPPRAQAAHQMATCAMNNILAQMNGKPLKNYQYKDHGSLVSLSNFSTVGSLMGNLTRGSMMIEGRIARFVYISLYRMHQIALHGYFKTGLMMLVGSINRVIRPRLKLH
UniProt P0AG14, sequence (P0AG14 whole entry): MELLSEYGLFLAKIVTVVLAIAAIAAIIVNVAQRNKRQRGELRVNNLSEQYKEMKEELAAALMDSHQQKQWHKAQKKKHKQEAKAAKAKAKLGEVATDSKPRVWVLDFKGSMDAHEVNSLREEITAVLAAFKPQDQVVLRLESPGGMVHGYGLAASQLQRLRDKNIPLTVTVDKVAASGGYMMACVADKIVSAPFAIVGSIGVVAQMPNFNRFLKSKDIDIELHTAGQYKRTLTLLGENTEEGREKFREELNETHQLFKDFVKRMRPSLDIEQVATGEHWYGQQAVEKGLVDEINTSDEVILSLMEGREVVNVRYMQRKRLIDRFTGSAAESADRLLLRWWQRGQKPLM
UniProt P15081, sequence (P15081 whole entry): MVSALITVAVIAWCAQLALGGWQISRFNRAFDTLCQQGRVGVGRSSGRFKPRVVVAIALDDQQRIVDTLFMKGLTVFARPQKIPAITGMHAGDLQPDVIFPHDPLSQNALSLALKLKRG
UniProt P07109, sequence (P07109 whole entry): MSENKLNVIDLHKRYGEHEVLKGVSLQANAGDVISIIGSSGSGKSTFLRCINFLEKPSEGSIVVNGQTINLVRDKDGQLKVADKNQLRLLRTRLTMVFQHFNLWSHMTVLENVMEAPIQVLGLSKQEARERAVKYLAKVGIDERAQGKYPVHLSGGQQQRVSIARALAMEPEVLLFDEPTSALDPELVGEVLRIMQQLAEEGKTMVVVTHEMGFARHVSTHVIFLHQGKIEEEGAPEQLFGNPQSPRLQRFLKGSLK
UniProt P33602, sequence (P33602 whole entry): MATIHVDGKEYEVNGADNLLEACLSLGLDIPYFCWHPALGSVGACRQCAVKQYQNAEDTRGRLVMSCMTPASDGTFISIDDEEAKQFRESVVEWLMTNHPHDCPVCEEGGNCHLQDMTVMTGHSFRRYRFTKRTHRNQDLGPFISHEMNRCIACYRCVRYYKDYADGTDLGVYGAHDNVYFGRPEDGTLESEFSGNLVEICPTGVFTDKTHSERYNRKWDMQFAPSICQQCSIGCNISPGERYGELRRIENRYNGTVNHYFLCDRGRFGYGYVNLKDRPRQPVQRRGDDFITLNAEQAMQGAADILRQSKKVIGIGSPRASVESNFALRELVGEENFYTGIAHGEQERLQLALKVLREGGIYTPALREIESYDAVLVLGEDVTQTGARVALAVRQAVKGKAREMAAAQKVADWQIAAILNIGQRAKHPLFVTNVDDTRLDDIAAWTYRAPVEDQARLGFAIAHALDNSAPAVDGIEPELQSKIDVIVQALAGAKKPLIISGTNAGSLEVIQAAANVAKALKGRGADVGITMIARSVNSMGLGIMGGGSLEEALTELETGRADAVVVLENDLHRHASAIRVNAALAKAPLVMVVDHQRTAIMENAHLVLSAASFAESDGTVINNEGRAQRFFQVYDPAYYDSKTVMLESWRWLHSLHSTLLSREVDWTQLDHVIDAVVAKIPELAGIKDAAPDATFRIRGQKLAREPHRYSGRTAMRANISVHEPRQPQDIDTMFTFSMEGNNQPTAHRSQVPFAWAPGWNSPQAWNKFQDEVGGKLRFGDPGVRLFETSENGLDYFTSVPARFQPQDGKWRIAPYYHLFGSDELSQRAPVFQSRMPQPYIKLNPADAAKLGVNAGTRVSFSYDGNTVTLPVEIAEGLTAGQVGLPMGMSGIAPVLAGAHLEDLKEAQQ
UniProt P75745, sequence (P75745 whole entry): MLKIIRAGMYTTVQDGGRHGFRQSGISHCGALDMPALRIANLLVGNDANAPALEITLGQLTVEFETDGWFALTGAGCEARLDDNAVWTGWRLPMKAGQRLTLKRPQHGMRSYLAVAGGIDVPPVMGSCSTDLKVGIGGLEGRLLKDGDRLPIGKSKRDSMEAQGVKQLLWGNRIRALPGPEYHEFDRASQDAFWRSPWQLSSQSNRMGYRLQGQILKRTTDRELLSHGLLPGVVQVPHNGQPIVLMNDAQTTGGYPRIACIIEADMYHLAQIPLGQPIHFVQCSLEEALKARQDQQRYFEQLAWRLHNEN
UniProt P07821, sequence (P07821 whole entry): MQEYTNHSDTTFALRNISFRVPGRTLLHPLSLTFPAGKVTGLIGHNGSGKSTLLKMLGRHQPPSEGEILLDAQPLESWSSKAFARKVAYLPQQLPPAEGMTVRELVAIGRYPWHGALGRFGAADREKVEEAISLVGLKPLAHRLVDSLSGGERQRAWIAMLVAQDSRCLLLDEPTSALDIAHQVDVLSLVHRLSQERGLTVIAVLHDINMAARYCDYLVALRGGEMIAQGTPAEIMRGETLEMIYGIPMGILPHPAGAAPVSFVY
UniProt P03813, sequence (P03813 whole entry): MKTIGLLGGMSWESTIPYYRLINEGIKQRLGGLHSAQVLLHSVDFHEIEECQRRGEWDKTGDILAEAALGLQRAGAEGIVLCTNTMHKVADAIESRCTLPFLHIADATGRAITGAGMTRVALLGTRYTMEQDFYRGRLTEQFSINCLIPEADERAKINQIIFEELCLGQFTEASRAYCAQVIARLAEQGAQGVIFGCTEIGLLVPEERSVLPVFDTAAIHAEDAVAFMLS
UniProt P08394, sequence (P08394 whole entry): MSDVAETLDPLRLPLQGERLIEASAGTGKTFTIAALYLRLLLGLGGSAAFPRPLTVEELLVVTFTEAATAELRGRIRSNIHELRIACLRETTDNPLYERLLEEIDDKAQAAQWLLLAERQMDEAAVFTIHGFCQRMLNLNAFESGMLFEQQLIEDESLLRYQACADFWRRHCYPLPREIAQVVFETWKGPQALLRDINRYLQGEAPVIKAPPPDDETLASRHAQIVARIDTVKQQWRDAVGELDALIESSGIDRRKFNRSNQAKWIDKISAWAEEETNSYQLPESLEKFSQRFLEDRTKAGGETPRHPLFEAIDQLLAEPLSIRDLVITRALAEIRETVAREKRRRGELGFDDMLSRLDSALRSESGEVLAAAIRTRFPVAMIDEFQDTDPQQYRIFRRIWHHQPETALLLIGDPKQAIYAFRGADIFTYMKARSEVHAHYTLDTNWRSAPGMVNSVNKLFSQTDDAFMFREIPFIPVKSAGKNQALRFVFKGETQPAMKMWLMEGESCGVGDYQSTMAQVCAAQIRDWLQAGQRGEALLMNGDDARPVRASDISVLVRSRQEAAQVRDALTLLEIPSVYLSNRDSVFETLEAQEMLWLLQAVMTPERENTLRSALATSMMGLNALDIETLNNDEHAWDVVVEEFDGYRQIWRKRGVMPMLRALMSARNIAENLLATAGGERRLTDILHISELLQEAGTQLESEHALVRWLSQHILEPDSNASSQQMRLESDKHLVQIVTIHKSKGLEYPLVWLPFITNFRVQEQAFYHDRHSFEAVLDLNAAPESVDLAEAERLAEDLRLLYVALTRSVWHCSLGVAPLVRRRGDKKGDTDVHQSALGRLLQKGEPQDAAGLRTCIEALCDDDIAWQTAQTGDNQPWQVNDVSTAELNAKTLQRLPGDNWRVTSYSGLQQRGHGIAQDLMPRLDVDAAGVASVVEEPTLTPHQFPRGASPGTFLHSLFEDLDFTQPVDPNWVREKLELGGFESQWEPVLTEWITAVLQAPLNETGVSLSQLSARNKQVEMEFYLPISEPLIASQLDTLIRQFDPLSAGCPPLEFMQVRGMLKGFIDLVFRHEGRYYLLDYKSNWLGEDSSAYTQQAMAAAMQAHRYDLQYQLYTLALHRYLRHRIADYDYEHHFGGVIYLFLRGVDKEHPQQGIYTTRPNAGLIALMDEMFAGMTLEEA
UniProt P77783, sequence (P77783 whole entry): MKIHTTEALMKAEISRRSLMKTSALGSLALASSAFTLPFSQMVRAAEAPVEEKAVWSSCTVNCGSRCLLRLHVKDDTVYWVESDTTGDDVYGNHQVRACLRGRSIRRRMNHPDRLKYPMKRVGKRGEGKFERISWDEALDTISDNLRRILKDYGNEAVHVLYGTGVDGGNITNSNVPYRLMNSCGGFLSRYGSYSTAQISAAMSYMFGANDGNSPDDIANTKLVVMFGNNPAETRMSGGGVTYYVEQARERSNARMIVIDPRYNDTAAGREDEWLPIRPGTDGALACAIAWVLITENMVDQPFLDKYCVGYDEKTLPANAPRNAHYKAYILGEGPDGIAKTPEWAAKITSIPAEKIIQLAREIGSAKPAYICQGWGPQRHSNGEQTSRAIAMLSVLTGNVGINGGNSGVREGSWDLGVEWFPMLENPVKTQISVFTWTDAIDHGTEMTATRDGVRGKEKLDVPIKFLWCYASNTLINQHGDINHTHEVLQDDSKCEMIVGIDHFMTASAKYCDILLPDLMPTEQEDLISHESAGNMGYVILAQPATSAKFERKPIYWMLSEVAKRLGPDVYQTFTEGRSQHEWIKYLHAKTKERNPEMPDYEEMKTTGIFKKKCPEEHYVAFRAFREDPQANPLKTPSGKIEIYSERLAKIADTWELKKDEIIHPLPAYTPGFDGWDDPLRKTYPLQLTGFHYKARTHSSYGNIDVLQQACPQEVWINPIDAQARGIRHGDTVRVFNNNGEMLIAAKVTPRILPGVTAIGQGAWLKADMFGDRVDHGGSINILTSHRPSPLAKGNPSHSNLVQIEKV

| Target | log2 fold change |
| --- | --- |
| UniProt P00914 (peptide sequence: LSASLATGGLSPR, peptide start residue: 238) | -0.871 |
| UniProt P52108 (peptide sequence: KKLLDNAAEPYR, peptide start residue: 211) | 0.266 |
| UniProt P08394 (peptide sequence: HCYPLPR, peptide start residue: 171) | 1.13 |
| UniProt P75745 (peptide sequence: QLLWGNR, peptide start residue: 167) | -0.312 |
| UniProt P23862 (peptide sequence: KRIQHQDFER, peptide start residue: 111) | 1.03 |
| UniProt P32173 (peptide sequence: DAPVVWVHDGERDHPTIALVNR, peptide start residue: 119) | -0.372 |
| UniProt P15081 (peptide sequence: AFDTLCQQGR, peptide start residue: 30) | -0.599 |
| UniProt P00393 (peptide sequence: ISAAAHNELTK, peptide start residue: 228) | -0.559 |
| UniProt P15373 (peptide sequence: SHAVLTTESK, peptide start residue: 7) | -0.194 |
| UniProt P33602 (peptide sequence: IAPYYHLFGSDELSQR, peptide start residue: 812) | 0.28 |
| UniProt P24202 (peptide sequence: LKSRPDAVDLDPK, peptide start residue: 114) | 0.712 |
| UniProt P0AG14 (peptide sequence: VNNLSEQYK, peptide start residue: 44) | -0.765 |
| UniProt P04825 (peptide sequence: GLENLSGDLYEK, peptide start residue: 853) | -0.937 |
| UniProt P33029 (peptide sequence: AHQALLTDR, peptide start residue: 38) | -0.503 |
| UniProt P00452 (peptide sequence: FYDAVSTFK, peptide start residue: 196) | -3.51 |
| UniProt P00509 (peptide sequence: VWVSNPSWPNHK, peptide start residue: 123) | -1.24 |

| Target | log2 fold change |
| --- | --- |
| UniProt P77258 (peptide sequence: DENGQAIR, peptide start residue: 136) | -0.737 |
| UniProt P39208 (peptide sequence: RAGHFMPVALLK, peptide start residue: 119) | -1.52 |
| UniProt P07821 (peptide sequence: TLLHPLSLTFPAGK, peptide start residue: 25) | -1.16 |
| UniProt P03813 (peptide sequence: YTMEQDFYR, peptide start residue: 127) | -0.699 |
| UniProt P08390 (peptide sequence: AVDALAGQSAK, peptide start residue: 168) | 0.237 |
| UniProt P46887 (peptide sequence: GKFIPSKDGFSTDQSK, peptide start residue: 60) | 0.606 |
| UniProt P23841 (peptide sequence: LNMSQPPLSIHIK, peptide start residue: 31) | -0.876 |
| UniProt P07109 (peptide sequence: YGEHEVLK, peptide start residue: 15) | -1.13 |
| UniProt P33368 (peptide sequence: IINITSVHEHTPLPDASAYTAAK, peptide start residue: 135) | 0.894 |
| UniProt P42589 (peptide sequence: TVVVLCNLQK, peptide start residue: 62) | -0.415 |
| UniProt P77783 (peptide sequence: MNHPDRLK, peptide start residue: 109) | -0.483 |
| UniProt P08201 (peptide sequence: LIVSEDNK, peptide start residue: 359) | 1.35 |
| UniProt P33650 (peptide sequence: AYAGEASQHLDAALAR, peptide start residue: 217) | 0.832 |
| UniProt P25741 (peptide sequence: LSDVGVDTMK, peptide start residue: 84) | -0.922 |
| UniProt P75958 (peptide sequence: GVADALK, peptide start residue: 153) | -0.59 |
